Activity calls are given as the source filed them. Unless noted, the rule behind the calls is not given here.
Legend:
[1] = system: Wnt5a (protein binding on small-molecule microarray); assay: small molecules binding Wnt5a protein – biophysical, small-molecule microarray, 635/667 nm fluorescence, primary screen (AID 1142); conditions: 635 nm fluorescence, higher = more signal;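 note: fluorescence read at 667 nm with signal to noise per printed feature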
[2] = ATP-based viability of Huh7 replicon cells – cell-based, CellTiter-Glo luminescence, basal, 48 h, cytotoxicity control for HCV replication inhibitor project, primary screen (AID 1143); conditions: higher = more signal, called active from +8 up or from −8 down;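 note: Huh7 hepatoma cells carrying a hepatitis C replication reporter with no stimulus; test concentration not given here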
[3] = Pseudomonas biofilm growth suppression – PAO1 strain, BacTiter-Glo luminescence, LB-PBS, primary screen (AID 1144); conditions: P. aeruginosa PAO1 biofilm, 12 h, higher = more signal
[4] = basal CRE-LacZ reporter activity in PC12 – cell-based, unstimulated, primary screen (AID 1145); conditions: no forskolin, luminescence, 4.5 h, higher = more signal, called active from +8 up or from −8 down
[5] = forskolin-driven CRE-LacZ activity in PC12 – cell-based, CRE-LacZ reporter, forskolin-stimulated, primary screen (AID 1146); conditions: luminescence, 4.5 h, higher = more signal, called active from +8 up or from −8 down;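 note: PC12 cells with 6xCRE LacZ reporter stimulated by forskolin 10 µM; beta-galactosidase reporter signal reflecting CREB driven transcription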
[6] = target: Streptavidin (Streptomyces avidinii) (UniProt P22629); assay: compounds binding control protein streptavidin – biophysical, small-molecule microarray, 635/667 nm fluorescence, artefact control for SMM compound annotation, primary screen (AID 1147); conditions: higher = more signal;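 note: signal reflects streptavidin binding to arrayed compounds as a control protein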
[7] = probe aInhba binding on compound microarray – biochemical, small-molecule microarray, 635/667 nm fluorescence, primary screen (AID 1148); conditions: higher = more signal;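 note: score merges 667nm spot fluorescence with signal-to-noise for antibody binding to printed compounds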
Torsin-1A (Homo sapiens) [8] = target: Torsin-1A (Homo sapiens) (UniProt O14656); assay: TOR1A wild-type binding on microarray – cell lysate, small-molecule microarray, lysate, 635/667 nm, primary screen (AID 1149); conditions: COS7 hTOR1A-WT lysate, 635 nm fluorescence, higher = more signal
Torsin-1A (Homo sapiens) [9] = target: Torsin-1A (Homo sapiens) (UniProt O14656); assay: torsin A mutant lysate binding on microarrays – cell lysate, small-molecule microarray, COS7 lysate, 635/667 nm fluorescence, primary screen (AID 1150); conditions: COS7 hTOR1A mutant lysate, 635 nm fluorescence, higher = more signal;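 note: score pools 667 nm emission and signal to noise measuring lysate protein binding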
[10] = system: Sonic hedgehog protein (Shh); assay: Sonic hedgehog microarray binding compounds – biochemical, small-molecule microarray, 635/667 nm fluorescence, primary screen (AID 1151); conditions: 635 nm fluorescence, higher = more signal;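 note: Shh protein binding to compounds spotted on small-molecule microarray slides; score combines spot fluorescence intensity with signal-to-noise across triplicate slides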

Chain of Torsin-1A (Homo sapiens) (O14656 whole entry, looked up): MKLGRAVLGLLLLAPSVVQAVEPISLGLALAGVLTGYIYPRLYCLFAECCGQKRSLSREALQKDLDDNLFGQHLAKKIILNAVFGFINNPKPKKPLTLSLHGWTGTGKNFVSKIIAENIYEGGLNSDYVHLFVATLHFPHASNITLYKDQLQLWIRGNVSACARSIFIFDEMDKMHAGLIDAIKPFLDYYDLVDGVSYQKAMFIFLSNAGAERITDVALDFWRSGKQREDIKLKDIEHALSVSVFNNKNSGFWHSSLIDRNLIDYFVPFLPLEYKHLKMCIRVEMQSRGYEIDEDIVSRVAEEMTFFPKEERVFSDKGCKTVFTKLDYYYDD
Chain of Streptavidin (Streptomyces avidinii) (P22629 whole entry, looked up): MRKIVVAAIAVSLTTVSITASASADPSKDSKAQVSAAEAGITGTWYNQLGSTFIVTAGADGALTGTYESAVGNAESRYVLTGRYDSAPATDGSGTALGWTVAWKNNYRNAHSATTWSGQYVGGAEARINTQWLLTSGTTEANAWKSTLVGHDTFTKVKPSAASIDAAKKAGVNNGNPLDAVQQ

Row | SMILES | composite z-score [1] | z-score [2] | z-score [3] | z-score [4] | z-score [5] | composite z-score [6] | composite z-score [7] | composite z-score (Torsin-1A (Homo sapiens) [8]) | composite z-score (Torsin-1A (Homo sapiens) [9]) | composite z-score [10]
1 | CC(=O)NCCCC[C@@H]1NC(=O)[C@H]2C[C@@H](C(=O)NCCCCCNC(=O)CS)[C@@H](c3ccc(O)cc3)N2C1=O | 0.0736 | -0.47 (inactive) | -0.589 (inactive) | -0.122 (inactive) | -0.112 (inactive) | -0.502 | 0.0391 | 0.261 | -0.711 | 0.468
2 | OCCCC1=CC(C2CC2)N(Cc2cccc(OC(F)(F)F)c2)CC1 (stereo not given) | -0.416 | -0.28 (inactive) | 0.129 (inactive) | 0.0882 (inactive) | 0.0103 (inactive) | -0.753 | -0.213 | -0.176 | -0.773 | 1
3 | O=C1NC(=O)C2C1C=CC(C(O)c1ccc(-c3ccccc3)s1)N2Nc1ccc(Cl)cc1Cl (stereo not given) | 0.289 | -1.1 (inactive) | -1.77 (inactive) | -0.136 (inactive) | -0.128 (inactive) | 1.34 | 0.0569 | 0.344 | 0.14 | -0.82
4 | C=CCNC(=O)[C@H]1[C@@H]2C(=O)O[C@@H](c3ccccc3)[C@@H](c3ccccc3)N2[C@@H](c2ccc(O)cc2)[C@]12C(=O)Nc1ccc(C#CCCO)cc12 | -0.169 | 0.0368 (inactive) | 0.722 (inactive) | 0.452 (inactive) | -0.67 (inactive) | -0.374 | -0.152 | -0.944 | -0.187 | 0.717
5 | CS(=O)(=O)CCOC(=O)C1=CC(CCCO)=CC(C2CC2)N(Cc2cc3c(cc2Br)OCO3)C=C1C(=O)OCCS(C)(=O)=O (stereo not given) | 0.0339 | -0.737 (inactive) | -0.453 (inactive) | -0.0424 (inactive) | 0.926 (inactive) | 0.635 | -0.0695 | 0.913 | 1.03 | 0.358
6 | O=C(O)C1N=C(c2ccc(OCCCO)cc2)N(c2ccccc2)O1 (stereo not given) | 0.222 | -0.205 (inactive) | 1.3 (inactive) | 0.101 (inactive) | 1.16 (inactive) | 0.926 | -0.166 | 0.666 | 1.72 | 0.287
7 | O=C(NC1CC1)[C@@H]1c2ccccc2C(=O)N(Cc2cc(F)cc(C(F)(F)F)c2)[C@H]1c1ccc(CO)cc1 | 0.518 | -0.335 (inactive) | -0.435 (inactive) | 0.001 (inactive) | 0.162 (inactive) | -0.685 | -0.0468 | 0.517 | 0.543 | -0.296

From PubChem BioAssay
